# Hits are enriched below; roughly 1.8% of the tested compounds scored in any of these assays.
# ClpP mod – qHTS Assay for Activators of ClpP; ATP-dependent Clp protease proteolytic subunit (Bacillus subtilis (strain 168)), P80244; purified B. subtilis ClpP, FRET peptide cleavage, 20 min; Potency, µM (series often up to 57.5 µM), inactives show top-dose activity change, negative = active; 340,000 compounds, 1.9% hits; AID 651965, 2013; active = well fitted falling curve with a large enough effect; inconclusive = small, poorly fitted or top-dose-only effect; inactive = no such curve, though single readings can be large or run the other way; also: potency is read from the fitted curve at half-maximal effect; the source files actives as falling curves though it sought activators and does not explain the sign; nearly all actives have a fitted effect of over 65% in size
# Target sequence (P80244 whole entry, looked up): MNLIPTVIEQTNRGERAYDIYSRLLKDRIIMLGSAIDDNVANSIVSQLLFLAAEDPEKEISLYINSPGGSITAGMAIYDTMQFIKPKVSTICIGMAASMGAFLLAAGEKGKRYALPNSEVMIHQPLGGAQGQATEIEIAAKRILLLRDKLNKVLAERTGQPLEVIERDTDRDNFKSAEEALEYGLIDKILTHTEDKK
#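 FRET quenching reversal measured ClpP activation: 10 microg/mL B. subtilis ClpP at pH 8 with the FRET-FV decapeptide, read at 430 nm after 320 nm excitation. The 20-min minus 0-min signal was scaled between DMSO/no-enzyme wells and ADEP (5.8 microM final).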
# MBNL1 CUG block – MBNL1-poly(CUG) RNA binding inhibition | Q9NR56 | TR-FRET MBNL1-His/biotin-(CUG)12 binding, 665/545 ratio | Potency, µM (series often up to 57.5 µM), for the others: at the highest dose activity change, negative = inhibition, most hits filed as inhibitors | 280,000 compounds, 0.036% hits; active = well fitted inhibition curve with a large enough effect in the signal ratio, with a control signal flat, not every such curve was filed as active; inconclusive = small, poorly fitted or top-dose-only effect, or effect the other way, or a change in a side signal; inactive = no such curve, though single readings can be large or run the other way; the % refers to the signal ratio; also: potency is read from the fitted curve at half-maximal effect; % is scaled to controls: 0 for no effect and ±100 for the full control effect
# Target sequence (Q9NR56 whole entry, looked up): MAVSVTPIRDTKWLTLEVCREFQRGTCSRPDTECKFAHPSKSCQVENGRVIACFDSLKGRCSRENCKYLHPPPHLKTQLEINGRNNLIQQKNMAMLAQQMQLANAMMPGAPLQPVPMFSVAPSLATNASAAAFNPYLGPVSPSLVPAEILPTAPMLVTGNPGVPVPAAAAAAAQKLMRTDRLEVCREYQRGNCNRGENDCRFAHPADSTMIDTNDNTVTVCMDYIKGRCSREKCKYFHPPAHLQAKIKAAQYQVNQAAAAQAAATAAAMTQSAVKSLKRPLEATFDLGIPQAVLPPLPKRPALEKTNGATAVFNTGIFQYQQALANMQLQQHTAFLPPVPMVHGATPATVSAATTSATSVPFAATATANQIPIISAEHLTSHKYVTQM
#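 Ratiometric TR-FRET (665 over 545 nm, excitation 340 nm) tracks disruption of MBNL1-His/biotin-(CUG)12 complex after 60 min at room temperature, with compounds at 92 nM to 58 uM final.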
# TCR act – T cell receptor activation; primary human leukocytes, anti-CD3, IL-2 HTRF, 48 h; 330,000 tested, under 10 active; Potency, µM (top dose mostly 9.22 µM), without a hit: at the top dose activation of IL-2 secretion, actives largely listed as activators; also: % of control where 0% means no effect
#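 Compounds are tested in HTS on primary human leukocytes co-incubated with a-CD3 beads for 48 hr. IL-2 output is measured by time-resolved FRET.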
# A-T KAP1 phos – potential ataxia-telangiectasia treatments restoring KAP-1 phosphorylation | F2112 A-T fibroblasts, KAP-1 phosphorylation AlphaLISA; neocarzinostatin DNA damage 30 min before lysis | Potency, µM (doses to about 57.5 µM), without a hit: at the top dose activation, actives largely listed as activators | 320,000 compounds, 0.19% hits | AID 485349; also: potency is read from the fitted curve at half-maximal effect; % of control where 0% means no effect; nearly all actives have a fitted effect of over 45% in size
#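 hTERT-immortalized A-T patient fibroblasts (F2112), 500 cells/well in OPTI-MEM, 1% FBS, got compounds for 60 min, then NCS for 30 min at 37C. Lysates were then assayed for phospho-KAP-1 by AlphaLISA (anti-pKAP1 donor, anti-KAP1 acceptor beads), 6 hr at 25C.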
# Mito fusion yeast – blocks mitochondrial division or promotes mitochondrial fusion | S. cerevisiae fusion-defective mutant growth rescue, CellTiterGlo 48 h | 320,000 compounds, 0.23% hits | Potency, µM (titrated, usually from 46.1 µM), inactives show top-dose growth rescue (activation), hits mostly activators; also: potency is read from the fitted curve at half-maximal effect; % of control where 0% means no effect; nearly all actives have a fitted effect of over 45% in size
#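 Read-out: ATP-based luminescence (CellTiterGlo, 10 min ambient) reporting growth of fusion-defective ts yeast after 48 hours at 37C on glycerol/ethanol YPEG medium in the presence of compound.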
# GRP78 ERSR act – induces the endoplasmic reticulum stress response in human glioma cells; U87-MG GRP78 promoter luciferase reporter, 16 h; Potency, µM, inactives show at the top dose activation, hits mostly activators; 420,000 compounds, 0.02% hits; also: potency is read from the fitted curve at half-maximal effect; series mostly up to about 76 µM; % of control where 0% means no effect; nearly all actives have a fitted effect of over 35% in size
#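 Stably transfected U87-MG human glioma cells carrying a GRP78-based luminescent sensor were seeded at 1000 cells/well, pin-dosed with compounds and incubated 16 h. Luciferase reagent was then added, and end-point luminescence was read after 10 min at room temperature.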
# An asterisk follows results filed as active; ? = inconclusive; . = not tested or not shown; [ ] = another dose, or the depositor's remark. Unless noted, calls follow the shape of the dose curve; as a rule, active = well fitted curve in the direction sought with a large enough effect; inconclusive = small, poorly fitted or top-dose-only effect, or another doubt; inactive = no such curve, though single readings can be large; an effect the other way counts as inactive or inconclusive.
SMILES,ClpP mod,MBNL1 CUG block,TCR act,A-T KAP1 phos,Mito fusion yeast,GRP78 ERSR act
Cn1c(-c2cccc(OCc3ccccc3)c2)nc2c1c(=O)[nH]c(=O)n2Cc1ccccc1,0%,5%,13%,2%,-6%,-5%
COC(=O)c1cc(C(=O)OC)n(Cc2ccc(F)cc2)c1C,.,-5%,8%,10%,11%,3%
CC[N+]1(CC(=O)c2ccc(Br)cc2)CCCCC1,1%,.,.,.,.,-1%
O=C(O)COc1cccc2c1CCC=C2CCO/N=C(\c1ccccc1)c1cccnc1,.,.,.,.,.,-2%
CCC(Oc1ccccc1)C(=O)Nc1cc(-c2ccccc2F)nn1-c1ccccc1 (configuration not stated),6%,.,.,.,.,-1%
O=C(/C=C/c1ccc(F)cc1)NCC1Cc2cccc(-c3ncccn3)c2O1 (configuration not stated),.,.,.,.,.,-3%
O=C1c2ccccc2C(=O)N1CSc1nnc(Nc2ccccc2F)s1,28µM*,4%,-1%[46.1 µM],-3%,11%,1%
CC(C)(C)c1ccc(NC(=O)C2CCCN(c3cnccn3)C2)cc1 (configuration not stated),-16%,0%,-6%,5%,13µM*,4%
CN(C)c1ncnc2c1C(c1ccccc1)C(C)(C)O2 (configuration not stated),32µM*,.,-4%,.,.,-6%
CCN(CC)CCCNc1nc2cc(OC)c(OC)cc2c2nc(-c3cccnc3)nn12,2%,-5%,-4%,-3%,0%,-6%
CCCOc1ccc(-c2nc(OC)c3ccccc3n2)cc1,32µM*,-4%,1%,23%,-4%,8%
CCOC(=O)CSc1nc2cc(OC)c(OC)cc2cc1C#N,32µM*,.,.,.,.,3%
O=C(Nc1cccc(-c2nc3ncccc3o2)c1)c1cc2ccccc2o1,-2%,-15%,-5%,-8%,13µM*,7%
CC(=O)N1CCC2(CC1)CC(=O)c1cc(OCC(=O)N3CCOCC3)ccc1O2,4%,13%,-6%,2%,-3%,-7%
CCN(CC(=O)NCc1cccs1)C(=O)c1ccc(S(=O)(=O)N(C)C)cc1,.,-2%,6%,9%,-2%,-2%
CCOC(=O)Cn1c(=N)n(CCOc2ccc(F)cc2)c2ccccc21,4µM*,-5%,-4%,9%,-3%,-4%
CCc1ccc(NC(=O)CSc2nc3n[nH]c(C)c3c(=N)n2-c2ccccc2C)cc1,-19%,.,.,.,.,-3%
COc1ccc(-c2nn(-c3ccccc3)cc2C2CC(c3cccs3)=NN2C(=O)CCC(=O)O)cc1 (configuration not stated),4%,1%,3%,6%,0%,1%
CC(C)(C)n1ncc2c(=O)n(Cc3ccc([S+](=O)([O-])N4CCOCC4)cc3)cnc21,.,.,.,.,.,-4%
C(=N\n1cnnc1)/c1nc2ccccc2[nH]1,16µM*,6%,-42%,-3%,3%,-5%
CCc1cc(C(=O)NCC2Cc3cccc(-c4ccc(C(=O)OC)cn4)c3O2)no1 (configuration not stated),.,.,.,.,.,-6%
O=C(CCc1c[nH]c2ccccc12)N1CCC(n2c(C3CCCO3)nc3cc(C(F)(F)F)ccc32)CC1 (configuration not stated),.,.,.,.,.,-4%
COc1ccc2oc(C(=O)OC(C)C(=O)N3CCC(C)CC3)c(C)c2c1 (configuration not stated),25µM*,.,-2%,11%,12%,1%
CCN1CCC(N[C@H]2C[C@@H](C(=O)NC)N(Cc3cccc4ccccc34)C2)CC1,.,.,.,.,.,-4%
Nc1nc(N)c2c(Oc3ccc(F)cc3)cccc2n1,4%,.,.,.,.,-1%
SMILES,ClpP mod,MBNL1 CUG block,TCR act,A-T KAP1 phos,Mito fusion yeast,GRP78 ERSR act
COc1cccc(CNC(=O)c2c(OC)cc(=O)n3c2CCN(C(=O)c2cc(C)ccc2C)CC3)c1,.,.,.,.,.,-7%
NCCCCCCNc1nc2c(N)ncnc2n1[C@@H]1O[C@@H]2COP(=O)(O)O[C@H]2[C@H]1O,.,.,.,.,.,-8%
O=S(=O)(c1cccnc1)N1CCN(c2nc(-c3cccs3)nc3ccccc23)CC1,32µM*,.,.,.,.,-5%
Cc1occc1C(=O)NCCN1Cc2ccccc2OC(c2ccccc2F)C1 (configuration not stated),.,.,.,.,.,-5%
Cc1ccccc1-n1c(SCC(=O)Nc2ccccc2Cl)nc2n[nH]c(C)c2c1=N,-3%,-1%,13%,0%,11µM*,-4%
COc1ccc(C(NC(=O)C(C)C)c2c(O)ccc3ccccc23)cc1 (configuration not stated),2%,-2%,2%,4%,-1%,-5%
Cc1cccc(C)c1NC(=S)Nc1ccccc1C(=O)NCc1ccco1,25µM*,-7%,4%[46.1 µM],0%,-1%,-2%
CCOc1ccc(-c2nc(-c3ccc(OC)cc3)no2)cc1OCC,32µM*,8%,-7%,6%,1%,-2%
NNc1nc2c(-c3cccc(C(F)(F)F)c3)nnn2c2ccccc12,.,-4%,0%,25µM*,?,0%
C=CCNC(=S)N/N=C/c1ccc(N(CC)Cc2ccccc2)cc1,8.9µM*,17%,6%[46.1 µM],2%,?,-3%
O=C(Nc1cccc(-c2cc3ccccc3oc2=O)c1)c1ccc(Br)o1,35µM*,?,-2%[46.1 µM],1%,?,-8%
CCCCC(=O)NCc1ccc(Cl)cc1,20µM*,-11%,9%[46.1 µM],7%,1%,-4%
COc1ccc(/C=C/c2ccc3ccccc3n2)c(OC)c1,4%,.,.,.,.,-10%
Cc1cccc(C(=O)N[C@H]2CC[C@@H](n3cc(C(=O)N4CCCC4)nn3)CC2)c1,.,.,.,.,.,-6%
CC(NC(=O)c1ccccc1F)c1nnc(SCC(=O)N2CCN(c3ccccc3)CC2)n1C (configuration not stated),25µM*,-2%,1%,1%,-6%,-6%
CC(=O)N1c2ccc3ccccc3c2C(C)CC12CCCCC2 (configuration not stated),-8%,9%,-3%,.,21%,-4%
CC(=O)Nc1ccc(-c2cc3ccccc3o2)cc1,14µM*,-1%,11%,6%,9%,-3%
CC(C)NC(C(=O)Nc1cc(Cl)cc(Cl)c1)c1ccccc1 (configuration not stated),28µM*,0%,0%,1%,-2%,-4%
COc1cc(OC)c(C2C3=C(CCCC3=O)Nc3nc4ccccc4n32)cc1OC (configuration not stated),25µM*,8%,0%,-2%,-6%,-1%
CCOc1cc2c(C#N)c(N3CCNCC3)nc(N)c2c(N)n1,35µM*,?,-7%,8%,-1%,-6%

# Screening results (PubChem)
